Out of some 69,000 compounds screened, about 420 (0.61%) showed an effect of 50% or more. The full list was thinned out, with strong results kept by preference.

This test concerns the target T1, Histidine--tRNA ligase (Leishmania infantum) (UniProt A4I591).
T1 sequence (whole entry): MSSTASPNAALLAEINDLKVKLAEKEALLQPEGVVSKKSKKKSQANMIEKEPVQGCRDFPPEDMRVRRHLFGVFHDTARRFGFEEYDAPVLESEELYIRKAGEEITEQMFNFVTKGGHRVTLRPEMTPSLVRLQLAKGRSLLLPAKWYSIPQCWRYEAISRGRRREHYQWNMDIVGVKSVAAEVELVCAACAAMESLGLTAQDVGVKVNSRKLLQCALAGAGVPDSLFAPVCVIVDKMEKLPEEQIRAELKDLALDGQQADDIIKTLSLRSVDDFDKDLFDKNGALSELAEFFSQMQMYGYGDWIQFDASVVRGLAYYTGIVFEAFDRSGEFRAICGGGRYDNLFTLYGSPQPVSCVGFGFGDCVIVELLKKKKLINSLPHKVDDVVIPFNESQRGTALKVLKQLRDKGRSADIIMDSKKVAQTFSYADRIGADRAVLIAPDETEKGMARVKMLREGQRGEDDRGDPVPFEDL
Briefly: Leishmania infantum Histidine tRNA synthetase (LdHisRS). It counts as functional. More on the design: scale not given: in the data most compounds retested in dose-response had high values. As to conditions: 30 µM.
As for `Cc1nc(CCN)cc(N2CCC(O)(c3ccccc3)C2)n1` (stereo not given), the Percent Effect is 7.04%.
The result for `Cn1nc2c(cc1=O)CN(Cc1coc(-c3cccs3)n1)CC2` reads 97.6%.
The result for `CCC(C)C(=O)Nc1ccc2oc(=O)n(CCN(C)C)c2c1` (stereo not given) reads 27.7%; that for `Cc1ccc(OCC(=O)N2C[C@@H]3CN(C)CCO[C@@H]3C2)cc1`, 5.17%.
As for `CCOc1ccc(C(=O)N(CCOC)Cc2c(C)nn(CC)c2C)o1`, the figure is 63.3%.
Consider `Cc1noc(C)c1CN1CCc2nn(C(C)C)c(=O)cc2C1`, for which the Percent Effect was determined as 53%.
As for `CC(=O)N1CCN(C(=O)CNc2ccc3ncsc3c2)CC1`, the figure is 58.8%.
The result for `CSc1nc(N)cc(N2C[C@@H]3CC[C@H](C2)N(Cc2cscn2)C3=O)n1` reads 11%; that for `COc1nccnc1-c1cc(NC2CCCC2)nc2[nH]ccc12`, 6.38%; that for `CN(C)C(=O)N1C[C@@H]2CC[C@H](C1)N(Cc1ccc3nsnc3c1)C2`, 24%.
For the compound `CCOc1ccc(-c2c(C#N)c(N)nc3c2COCC3)cn1`, the Percent Effect stood at 21.7%.
In the case of `NC1CCN(C2CCN(c3ccc(-c4ccco4)cc3)CC2)CC1`, the Percent Effect came to 54.8%.
Consider `CCNc1cc(N2CCN(C(=O)c3ccc(OC)cc3)CC2)nc(C)n1`, for which the Percent Effect stood at 2.4%.
The result for `CC(C)CO[C@H]1CN(S(=O)(=O)c2cn(C)cn2)[C@@H]2CCCO[C@H]12` reads 1.01%.
As for `NC(=O)C1=NC2=NS(=O)(=O)c3ccccc3N2N1Cc1ccc(Cl)cc1`, the figure is 58.1%; as for `Cn1cc(C(=O)N2CCCC2c2ccc3c(c2)OCCO3)ccc1=O` (stereo not given), 27.3%.
Turning to `COc1ncc(-c2cc(NC3CCCC3)nc3[nH]ccc23)c(OC)n1`, the Percent Effect was found to be 21.3%.
For `O=C(C1CCOCC1)N1C[C@H]2C[C@H](OCc3ccccc3)C[C@H]2C1`, the Percent Effect is 12.9%.
The result for `CC(NC(=O)N1CCC(OCc2ccccc2)CC1)c1nncn1C` (stereo not given) reads 20.3%.
The result for `CN1C[C@H]2CN(Cc3cccc(OC(F)(F)F)c3)CCN2C1=O` reads 21.6%; that for `Cc1noc([C@@]23CCO[C@@H]2CCN(C(=O)CCC(C)C)C3)n1`, 5.56%; that for `O=C(NC1CCCC1)C1Cc2nc(-c3ccsc3)sc2N1CC1CC1` (stereo not given), 23.6%.
As for `Cc1ccccc1-c1noc(CN2CCc3nn(C)c(=O)cc3C2)n1`, the figure is 103%; as for `O=C1CC[C@]2(CC[C@@H](NC3CCOCC3)CC2)N1Cc1ccccc1`, 7.77%; as for `O=C(c1cc(=O)n(-c2ccccc2)[nH]1)N1CCCC(c2ccn[nH]2)C1` (stereo not given), 59%.
Take `CC(C(=O)Nc1ccnn1C(C)C)N1CCc2nn(C)c(=O)cc2C1` (stereo not given): the Percent Effect worked out at 25%.
The result for `CCC1=N[C@@]2(CC[C@@H]3CN(CC(C)C)C[C@@H]32)C(=O)N1` reads 11.1%; that for `COCC(=O)N[C@H]1C[C@H]2C(=O)NC[C@@H](CCC(=O)NC3CC3)N2C1`, 5.56%; that for `c1cncc(COCC2C[C@@H]3OCCN(Cc4cccnc4)[C@H]3C2)c1` (stereo not given in full), 28.3%.
Consider `COCCN1CCO[C@@H]2CN(C(=O)COc3ccc(C)cc3)C[C@@H]2C1`, for which the Percent Effect was 10.3%.
Take `Cn1nc(Cn2ccnc2)c2c1CN(c1nccs1)C2`: the Percent Effect amounted to 52.6%.
As for `COC(=O)C1CCN(c2cc(C)nc(-c3ccncc3)n2)CC1`, the figure is 37.6%; as for `CCCn1nc2c(cc1=O)CN(Cc1nnc(C3CC3)o1)CC2`, 24.5%.
As for `O=C(c1cnnn1-c1ccccc1)N1CCCC(c2ccn[nH]2)C1` (stereo not given), the figure is 15.7%; as for `O=C1CC(c2ccc(C(=O)O)cc2)c2ncn(-c3ccccc3F)c2N1` (stereo not given), 51.7%.
As to `Cn1cc(NC(=O)N2CCC2c2ccccc2)ccc1=O` (stereo not given), the Percent Effect was determined as 108%.
The result for `N#Cc1c(SCCN2CCCCC2)sc2c(O)cc(O)nc12` reads 24.7%; that for `CC(C)n1nc2c(cc1=O)CN(c1ncnc3ccsc13)CC2`, 11.7%; that for `Cc1cccc(CN2CC[C@@H]3[C@@H]2CCN3C(=O)c2cc(C)oc2C)n1`, 25.6%.
As for `Cc1ncsc1CN1CC[C@H]2OCC[C@@]2(C(=O)N2CCCO2)C1`, the figure is 16.8%; as for `CN1CCO[C@@H]2CN(C(=O)NCc3cccc(F)c3)CC[C@@H]2C1`, 4.54%.
As to `COCCCSc1ccc(NCc2scnc2C)cc1`, the Percent Effect came out at 9.09%.
The result for `COc1ccc(Oc2ncccc2F)cc1CN1CCCC1` reads 15.8%; that for `COCCC(=O)N1C[C@@H]2COC[C@]2(COCc2cccnc2)C1`, 10.7%.
In the case of `O=C([C@@H]1COC[C@H]2CN(c3ccncn3)C[C@H]21)N1CCCC1`, the Percent Effect was determined as 19.3%.
On to `O=C(C1CCCC1)N1C[C@@H]2CCN(c3cnccn3)C[C@@H]2C1`, for which the Percent Effect is 30.3%.
The result for `COc1cc(N2CC[C@@H]3O[C@@H](c4ccncn4)C[C@H]3C2)ncn1` reads 14.5%; that for `O=C(C1CCCCC1)N1C[C@@H]2CCN(c3cnccn3)C[C@@H]2C1`, 46.8%; that for `CC(O)c1cccc(-n2c(CCC(=O)O)nc3ccccc32)c1` (stereo not given), 40%.
For the compound `CC(C)CN1CCC(NCCNc2cccnc2)CC1`, the Percent Effect came out at 9.76%.
On to `CC1Cc2cc(-c3cncn3CC(=O)NC(C)(C)C)ccc2N1C` (stereo not given), for which the Percent Effect is 31%.
As for `Cc1ccc(CNC(C)(C)c2noc(C(C)(C)C)n2)o1`, the figure is 27.1%; as for `O=C(CC1CC1)N[C@@H]1CN(C(=O)c2ccsc2)C[C@@H]2CCCO[C@@H]21`, 0.901%; as for `COc1cccn(CC(=O)N(C)CCOc2cc(C)cc(C)c2)c1=O`, 105%.
Turning to `O=C(CC1CC1)N[C@@H]1CN(Cc2ccc(F)cc2)C[C@@H]2CCCO[C@@H]21`, the Percent Effect is 11.4%.
